# Laboratory results reported in PMC5540273 (PLoS ONE, 2017).
# Where two headings read alike, the source gives them in different places.
# Columns and labels:
# ULK3 = conditions: concentration: 1 μM, replicates: in singlicate; n = 1
# VEGFR2 = tested on: T1, VEGFR2; conditions: concentration: 1 μM, replicates: in singlicate; n = 1
# T1 construct: gene KDR
# VPS34 = tested on: T2, VPS34; conditions: concentration: 1 μM, replicates: in singlicate; n = 1
# T2 construct: gene PIK3C3
# VRK2 = conditions: concentration: 1 μM, replicates: in singlicate; n = 1
# WEE1 = conditions: concentration: 1 μM, replicates: in singlicate; n = 1
# WEE2 = conditions: concentration: 1 μM, replicates: in singlicate; n = 1
# WNK1 = conditions: concentration: 1 μM, replicates: in singlicate; n = 1
# WNK2 = conditions: concentration: 1 μM, replicates: in singlicate; n = 1
# WNK3 = conditions: concentration: 1 μM, replicates: in singlicate; n = 1
# WNK4 = conditions: concentration: 1 μM, replicates: in singlicate; n = 1
# YANK1 = tested on: T3, YANK1; conditions: concentration: 1 μM, replicates: in singlicate; n = 1
# T3 construct: gene STK32A
# YANK2 = tested on: T4, YANK2; conditions: concentration: 1 μM, replicates: in singlicate; n = 1
# T4 construct: gene STK32B
# YANK3 = tested on: T5, YANK3; conditions: concentration: 1 μM, replicates: in singlicate; n = 1
# T5 construct: gene STK32C
# YES = tested on: T6, YES; conditions: concentration: 1 μM, replicates: in singlicate; n = 1
# T6 construct: gene YES1
# YSK1 = tested on: T7, YSK1; conditions: concentration: 1 μM, replicates: in singlicate; n = 1
# T7 construct: gene STK25
# YSK4 = tested on: T8, YSK4; conditions: concentration: 1 μM, replicates: in singlicate; n = 1
# T8 construct: gene MAP3K19
# ZAK = conditions: concentration: 1 μM, replicates: in singlicate; n = 1
# ZAP70 = conditions: concentration: 1 μM, replicates: in singlicate; n = 1
# p38-alpha = tested on: T9, p38-alpha; conditions: n = 1
# T9 construct: gene MAPK14
# p38-beta = tested on: T10, p38-beta; conditions: concentration: 1 μM, replicates: in singlicate; n = 1
# T10 construct: gene MAPK11
# [1] = concentration: 1 μM, replicates: in singlicate
# 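Note: KINOMEscan kinase panel screen.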
smiles,measurement,setting,value
CCc1ccc(-c2ccc3c(c2)-c2nn(C)cc2S(=O)(=O)N3C)cc1,%Inh,ULK3,0%
same,%Inh,VEGFR2,0%
same,%Inh,VPS34,0%
same,%Inh,VRK2,14%
same,%Inh,WEE1,21%
same,%Inh,WEE2,0%
same,%Inh,WNK1,6%
same,%Inh,WNK2,0%
same,%Inh,WNK3,0%
same,%Inh,WNK4,0%
same,%Inh,YANK1,0%
same,%Inh,YANK2,12%
same,%Inh,YANK3,0%
same,%Inh,YES,0%
same,%Inh,YSK1,0%
same,%Inh,YSK4,0%
same,%Inh,ZAK,0%
same,%Inh,ZAP70,0%
same,%Inh,p38-alpha; [1],0%
same,%Inh,p38-beta,12%
COc1cc2nccc(Nc3ccc(OCc4ccc(NC(C)=O)cc4)cc3)c2cc1OC.Cl [GW440135],%Inh,ULK3,13%
same,%Inh,VEGFR2,96.2%
same,%Inh,VPS34,0%
same,%Inh,VRK2,35%
same,%Inh,WEE1,29%
same,%Inh,WEE2,12%
same,%Inh,WNK1,2%
same,%Inh,WNK2,16%
same,%Inh,WNK3,39%
same,%Inh,WNK4,0%
same,%Inh,YANK1,0%
same,%Inh,YANK2,4%
same,%Inh,YANK3,0%
same,%Inh,YES,11%
same,%Inh,YSK1,0%
same,%Inh,YSK4,0%
same,%Inh,ZAK,10%
same,%Inh,ZAP70,16%
same,%Inh,p38-alpha; [1],18%
same,%Inh,p38-beta,0%
O=C(Nc1n[nH]c2nc(-c3ccccc3)c(Cl)cc12)C1CC1 [SB-734909],%Inh,ULK3,0%
same,%Inh,VEGFR2,15%
same,%Inh,VPS34,0%
same,%Inh,VRK2,0%
same,%Inh,WEE1,0%
same,%Inh,WEE2,0%
same,%Inh,WNK1,1%
same,%Inh,WNK2,0%
same,%Inh,WNK3,7%
same,%Inh,WNK4,0%
same,%Inh,YANK1,17%
same,%Inh,YANK2,0%
same,%Inh,YANK3,0%
same,%Inh,YES,0%
same,%Inh,YSK1,0%
same,%Inh,YSK4,85%
same,%Inh,ZAK,14%
same,%Inh,ZAP70,10%
same,%Inh,p38-alpha; [1],24%
same,%Inh,p38-beta,39%
O=C(Nc1n[nH]c2nc(-c3ccccc3)c(Br)cc12)C1CC1 [SB-708998],%Inh,ULK3,11%
same,%Inh,VEGFR2,2%
same,%Inh,VPS34,0%
same,%Inh,VRK2,0%
same,%Inh,WEE1,0%
same,%Inh,WEE2,0%
same,%Inh,WNK1,2%
same,%Inh,WNK2,0%
same,%Inh,WNK3,9%
same,%Inh,WNK4,0%
same,%Inh,YANK1,7%
same,%Inh,YANK2,10%
same,%Inh,YANK3,11%
same,%Inh,YES,12%
same,%Inh,YSK1,0%
same,%Inh,YSK4,95.3%
same,%Inh,ZAK,9%
same,%Inh,ZAP70,5%
same,%Inh,p38-alpha; [1],7%
same,%Inh,p38-beta,41%
CC(C)(C)c1ccc(C(=O)Nc2cn3cc(-c4ccccc4)ccc3n2)cc1,%Inh,ULK3,12%
same,%Inh,VEGFR2,0%
same,%Inh,VPS34,0%
same,%Inh,VRK2,1%
same,%Inh,WEE1,6%
same,%Inh,WEE2,0%
same,%Inh,WNK1,0%
same,%Inh,WNK2,0%
same,%Inh,WNK3,0%
same,%Inh,WNK4,16%
same,%Inh,YANK1,0%
same,%Inh,YANK2,0%
same,%Inh,YANK3,0%
same,%Inh,YES,2%
same,%Inh,YSK1,0%
same,%Inh,YSK4,21%
same,%Inh,ZAK,14%
same,%Inh,ZAP70,0%
same,%Inh,p38-alpha; [1],0%
same,%Inh,p38-beta,11%
Nc1nc(-c2ccccc2F)c(-c2ccnc3ccccc23)s1 [GW560459],%Inh,ULK3,4%
same,%Inh,VEGFR2,0%
same,%Inh,VPS34,0%
same,%Inh,VRK2,37%
same,%Inh,WEE1,0%
same,%Inh,WEE2,0%
same,%Inh,WNK1,11%
same,%Inh,WNK2,7%
same,%Inh,WNK3,35%
same,%Inh,WNK4,48%
same,%Inh,YANK1,39%
same,%Inh,YANK2,8%
same,%Inh,YANK3,0%
same,%Inh,YES,0%
same,%Inh,YSK1,13%
same,%Inh,YSK4,13%
same,%Inh,ZAK,17%
same,%Inh,ZAP70,13%
same,%Inh,p38-alpha; [1],99.8%
same,%Inh,p38-beta,0%
Nc1ncnc2c1ncn2-c1cccc(F)c1 [SKF-97560],%Inh,ULK3,21%
same,%Inh,VEGFR2,6%
same,%Inh,VPS34,4%
same,%Inh,VRK2,29%
same,%Inh,WEE1,0%
same,%Inh,WEE2,0%
same,%Inh,WNK1,3%
same,%Inh,WNK2,73%
same,%Inh,WNK3,0%
same,%Inh,WNK4,54%
same,%Inh,YANK1,17%
same,%Inh,YANK2,0%
same,%Inh,YANK3,0%
same,%Inh,YES,16%
same,%Inh,YSK1,0%
same,%Inh,YSK4,40%
same,%Inh,ZAK,26%
same,%Inh,ZAP70,21%
same,%Inh,p38-alpha; [1],0%
same,%Inh,p38-beta,0%
Cc1nn2c(=O)cc(N3CCOCC3)nc2n1Cc1cccc(Cl)c1Cl [GSK2342769],%Inh,ULK3,11%
same,%Inh,VEGFR2,0%
same,%Inh,VPS34,95.4%
same,%Inh,VRK2,0%
same,%Inh,WEE1,1%
same,%Inh,WEE2,9%
same,%Inh,WNK1,0%
same,%Inh,WNK2,3%
same,%Inh,WNK3,13%
same,%Inh,WNK4,0%
same,%Inh,YANK1,0%
same,%Inh,YANK2,0%
same,%Inh,YANK3,22%
same,%Inh,YES,13%
same,%Inh,YSK1,0%
same,%Inh,YSK4,32%
same,%Inh,ZAK,9%
same,%Inh,ZAP70,0%
same,%Inh,p38-alpha; [1],0%
same,%Inh,p38-beta,0%
COc1cc2ncn(-c3cc(OCc4ccncc4)c(C(N)=O)s3)c2cc1OC [GSK336313],%Inh,ULK3,9%
same,%Inh,VEGFR2,7%
same,%Inh,VPS34,5%
same,%Inh,VRK2,0%
same,%Inh,WEE1,33%
same,%Inh,WEE2,15%
same,%Inh,WNK1,7%
same,%Inh,WNK2,0%
same,%Inh,WNK3,10%
same,%Inh,WNK4,0%
same,%Inh,YANK1,8%
same,%Inh,YANK2,0%
same,%Inh,YANK3,4%
same,%Inh,YES,0%
same,%Inh,YSK1,35%
same,%Inh,YSK4,30%
same,%Inh,ZAK,1%
same,%Inh,ZAP70,0%
same,%Inh,p38-alpha; [1],5%
same,%Inh,p38-beta,0%
O=C(NCc1cccs1)c1cc(C(=O)c2c(Cl)cccc2Cl)c[nH]1 [GW823670],%Inh,ULK3,0%
same,%Inh,VEGFR2,0%
same,%Inh,VPS34,0%
same,%Inh,VRK2,0%
same,%Inh,WEE1,2%
same,%Inh,WEE2,5%
same,%Inh,WNK1,0%
same,%Inh,WNK2,0%
same,%Inh,WNK3,0%
same,%Inh,WNK4,0%
same,%Inh,YANK1,0%
same,%Inh,YANK2,0%
same,%Inh,YANK3,0%
same,%Inh,YES,0%
same,%Inh,YSK1,11%
same,%Inh,YSK4,0%
same,%Inh,ZAK,0%
same,%Inh,ZAP70,0%
same,%Inh,p38-alpha; 1 µM,23%
same,%Inh,p38-beta,9%
